An excerpt weighted towards active compounds, which were near 12% of everything screened.
Pf growth 48h: inhibits P. falciparum growth in the first generation, 48 h; P. falciparum luciferase growth in erythrocytes, 48 h; Potency, µM (series often up to 28.7 µM), without a hit: top-dose activity change, negative = inhibition, usual class: inhibitors; 5.9% of 310,000 active; AID 504832; further: on the % scale 0 is the no-effect control and ±100 the full control effect
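Here the parasites carry a stable luciferase gene and grow inside erythrocytes in Albumax-based RPMI medium with compound for one erythrocytic cycle. Activity is scored as loss of luminescent signal.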
Sm TGR inh: blocks Schistosoma mansoni thioredoxin glutathione reductase; 3% of 360,000 active; Q962Y6; Potency, µM (series often up to 114 µM), for inactives: at the highest dose activity change, negative = inhibition, hits mostly inhibitors; purified TGR, DTNB reduction, TNB absorbance 405 nm; further: on the % scale 0 is the no-effect control and ±100 the full control effect; nearly all actives have a fitted effect of over 60% in size
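TGR 20 nM + NADPH 100 uM (dispensed conc.), cpd preinc 15 min RT; start with NADPH (500 uM addition) then DTNB (15 mM addition). Kinetic TNB absorbance, 405 nm filter. Four-parameter Hill fit across titration.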
AmpC inh detg: blocks E. coli AmpC beta-lactamase in detergent assay; P00811; AmpC hydrolysis of nitrocefin, absorbance 480 nm, 0.01% Triton; Potency, µM (titrated, usually from 114 µM), for inactives: at the top dose activity change, negative = inhibition, actives largely listed as inhibitors; 0.041% of 370,000 active;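 further: 0% = no-compound wells and -100% = no-enzyme wells; nearly all actives have a fitted effect of over 25% in size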
Target sequence (P00811 whole entry, looked up): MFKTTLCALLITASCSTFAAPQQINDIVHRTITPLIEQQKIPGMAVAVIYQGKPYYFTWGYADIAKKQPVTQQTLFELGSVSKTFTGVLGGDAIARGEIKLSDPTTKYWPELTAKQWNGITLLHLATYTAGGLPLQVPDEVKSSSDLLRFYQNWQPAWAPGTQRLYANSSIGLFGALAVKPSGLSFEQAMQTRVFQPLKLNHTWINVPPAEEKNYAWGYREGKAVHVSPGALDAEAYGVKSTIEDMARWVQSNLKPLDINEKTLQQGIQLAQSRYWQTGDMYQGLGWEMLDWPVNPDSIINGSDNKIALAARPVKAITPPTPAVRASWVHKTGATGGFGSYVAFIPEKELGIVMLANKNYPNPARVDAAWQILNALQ
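20 mM phosphate pH 7.0 + 0.01% (detergent screen) or 0.0001% Triton X-100; 5.3 nM AmpC reagent; cpd preinc 15 min RT; nitrocefin (800 uM stock) to start; A480 q20 s × 4 min; Activity was normalised to no-enzyme and no-compound control wells.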
AmpC no deterg: blocks E. coli AmpC beta-lactamase in detergent-free assay | P00811 | AmpC nitrocefin hydrolysis, absorbance 480 nm, 0.0001% Triton | Potency, µM (doses to about 57.1 µM), for the others: at the top dose activity change, negative = inhibition, usual class: inhibitors | 0.52% of 330,000 active | AID 485341;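 further: plate controls were no compound for no effect and no enzyme for full effect; nearly all actives have a fitted effect of over 20% in size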
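20 mM phosphate pH 7.0 + 0.01% (detergent screen) or 0.0001% Triton X-100; 5.3 nM AmpC reagent; cpd preinc 15 min RT; nitrocefin (800 uM stock) to start; A480 q20 s × 4 min; Activity was normalised to no-enzyme and no-compound control wells.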
SARS PLP yeast: blocks SARS-CoV papain-like protease in a yeast assay; S. cerevisiae expressing SARS-CoV PLpro, growth rescue; Potency, µM (highest dose often 32.9 µM), inactives show at the top dose activity, positive = growth rescue, actives largely listed as activators; 0.19% of 330,000 active; AID 485353; calls by dose curve; further: 0% is about no effect; nearly all actives have a fitted effect of over 55% in size
Pf growth 96h: inhibits malaria parasite growth, 96 h; 6.9% of 320,000 active; P. falciparum luciferase reporter growth, 96 h; AID 504834; Potency, µM (highest dose often 28.7 µM), for the others: at the top dose activity change, negative = inhibition, usual class: inhibitors; further: on the % scale 0 is the no-effect control and ±100 the full control effect
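96 h incubation, 37 C, 5% CO2, of luciferase-reporter P. falciparum-infected RBCs (2% hematocrit, 0.05% parasitemia final) with test compounds; endpoint luminescence.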
* hit, by the source's call; ? = inconclusive; nt = no result given; [ ] = dose if it differs, or a comment. Unless noted, the call rests on the fitted dose curve; in most records, active means well fitted curve in the direction sought with a large enough effect; inconclusive means small, poorly fitted or top-dose-only effect, or another doubt; inactive means no such curve, though single readings can be large; an effect the other way counts as inactive or inconclusive. Potency means the concentration at half of the fitted maximal effect.

SMILES	Pf growth 48h	Sm TGR inh	AmpC inh detg	AmpC no deterg	SARS PLP yeast	Pf growth 96h
O=C(Nc1nc2ccccc2[nH]1)c1cccc([N+](=O)[O-])c1	0%	0%	10%	-20%[2.29 µM]	1%	8%
COc1cc(OC)cc(C(=O)N(Cc2cc3cc(C)ccc3[nH]c2=O)C(C)C)c1	?	3%	8%	58%	-3%	?
O=C(c1cc(Cl)ccc1Cl)N1CCN(c2ccccn2)CC1	8%	4%	-4%	-13%	-4%	-18%
CCOC(=O)c1c(C)oc2nc(C)nc(N3CCN(c4cccc(C)c4C)CC3)c12	nt	12%	26%	nt	nt	nt
O=C(CCn1c(=S)[nH]c2cc3c(cc2c1=O)OCO3)NCc1ccccc1Cl	1%	-10%	0%	-20%	0%	?
CC1(c2nnc(Cc3ccccc3)o2)CC(c2ccc([N+](=O)[O-])cc2)=NO1 (centres undefined)	-2%	6.3µM*	8%	40%	-2%	42%
CCOc1ccc(NC2=C(OC)C(=O)c3ccccc3C2=O)cc1	1.2µM*	-5%	-1%	-21%	-21%	1.2µM*
COc1ccc2cc(Br)ccc2c1CC(=O)NC1CC(C)(C)NC(C)(C)C1	nt	6%	-1%	53%	10%	8.3µM*
CSc1ccc(-c2c(C#N)c(N)nc3c2CCCC3)cc1	9%	-25%	?	0%	-5%	2.6µM*
COc1ccc(NC2=C(NC(C)=O)C(=O)c3ccccc3C2=O)cc1	?	5%	0%	-9%	3%	-1%
COc1ccc(CN2CCNC(=O)C2CC(=O)NCc2cnn(C)c2)cc1OC (centres undefined)	38%	?	4%	-2%	0%	?
Cc1ccc(S(=O)(=O)c2nc(C(C)(C)C)oc2N2CCOCC2)cc1	27%	1.1µM*	-5%	-7%	2%	nt
COc1ccc(N2CCN(C(=O)c3cn(Cc4ccccc4)nc3-c3cccnc3)CC2)cc1	?	2%	4%	79%	-5%	10µM*
C/C(=N/NC(=S)Nc1cccc(C)c1)c1cccc([N+](=O)[O-])c1	12µM*	nt	-8%	-38%	1%	12%
O=C(NCCCSc1ccccc1)c1cc(Cl)ccc1O	?	0%	0%	-26%	2%	12µM*
CCN(CC)CCN1C(=O)C(=O)/C(=C(/O)c2ccc(OC)cc2)C1c1cccs1 (centres undefined)	?	45µM*	?	17%	4%	0%
Cc1cccc(C)c1OCC(=O)N1CCc2ccccc2C1	?	-28%	-19%	1%	6%	7.4µM*
Cc1ccc(-n2c(-c3ccco3)nc3c(cnn3-c3ccccc3Cl)c2=O)cc1	nt	-2%	0%	nt	nt	nt
O=C1/C(=C\c2ccc(Br)o2)SC(=Nc2ccccc2)N1c1ccccc1	?	?	-9%	-48%	-5%	9.3µM*
O=C(CN1CCN(Cc2ccccc2)CC1)N/N=C/C=C/c1ccco1	-7%	?	-19%	-12%	-6%	?
Cc1ccccc1NC(=S)NC(C)CCc1ccccc1 (centres undefined)	?	-2%	?	-16%	-9%	13µM*
OC1(c2ccc(Br)cc2)CCNCC1	3%	50µM*	-15%	-12%	-2%	nt
CCCN1C(=O)C(O)(c2c(C)[nH]c3ccccc23)c2ccccc21 (centres undefined)	4%	45µM*	3%	-5%	-4%	8%
COC(=O)C1=CN(C2CC2)C=C(C(=O)OC)C1c1ccccc1OC	12µM*	-13%	-3%	95%	6%	-12%
c1cc(-c2nnc3sc(C4CCCCC4)nn23)ccn1	?	-1%	-13%	-4%	-2%	?
SMILES	Pf growth 48h	Sm TGR inh	AmpC inh detg	AmpC no deterg	SARS PLP yeast	Pf growth 96h
CSc1ncc(C(=O)N2CCN(c3cccc(C(F)(F)F)c3)CC2)c(C)n1	nt	4%	1%	nt	nt	nt
CC1(C)C(C=C(Cl)Cl)C1C(=O)N1CCN(Cc2ccccc2)CC1 (centres undefined)	-18%	-23%	?	104%	1%	-2%
CCCCCCCC[n+]1cccc(C(=O)N(CC)CC)c1	?	3%	8%	-1%	-21%	8.3µM*
CCc1ccc2c(c1)NC(c1ccc(C)cc1)=NC(c1cccs1)=N2	nt	-1%	26%	nt	nt	nt
O=C1N2CCSC2=NC1(NS(=O)(=O)c1ccccc1)C(F)(F)F (centres undefined)	-12%	3%	-6%	-23%	-9%	1µM*
COC(=O)c1ccc(C2=NOC(C)(c3nnc(Cc4ccccc4)o3)C2)cc1 (centres undefined)	?	-4%	-7%	102%	0%	?
CCC(=O)N1c2ccccc2CC1C(=O)NCCN1CCN(c2cccc(C(F)(F)F)c2)CC1 (centres undefined)	nt	-4%	9%	nt	nt	nt
O=C1CC(N2CCN(C(c3ccccc3)c3ccccc3)CC2)C(=O)N1Cc1ccc(N2CCCC2=O)cc1 (centres undefined)	9.3µM*	-9%	-5%	200%	3%	15µM*
CCOC(=O)c1ccc(N2CCN(c3cccc(Cl)c3)CC2)c(NC(=O)Nc2ccc(OC)cc2OC)c1	nt	3%	7%	nt	nt	nt
